According to PubChem BioAssay (NCI):
This is part of a sample that, as a whole, favours compounds with a hit. Of some 83,000 tested, about 20% had one in any assay.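 Testing used 96-well plates and a 48-hour single-concentration exposure. Example: -40 means 40% of the starting cells died.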

Columns and labels:
Assay in all cases: NCI-60 one-dose screen, 48 h (100 = growth as untreated, 0 = no growth, -100 = all killed)
Conditions in all cases: 10 µM unless noted; active means growth percent below 10; inactive means the rest
DU-145 prostate = system: DU-145 prostate
K-562 leukemia = system: K-562 leukemia
MALME-3M melanoma = system: MALME-3M melanoma
MDA-MB-231 breast = system: MDA-MB-231 breast
RXF 393 renal = system: RXF 393 renal
SF-268 CNS = system: SF-268 CNS
SF-295 CNS = system: SF-295 CNS
SF-539 CNS = system: SF-539 CNS
UACC-257 melanoma = system: UACC-257 melanoma
M14 melanoma = system: M14 melanoma
HCT-15 colon = system: HCT-15 colon
HT29 colon = system: HT29 colon
SNB-75 CNS = system: SNB-75 CNS
SNB-19 CNS = system: SNB-19 CNS
U251 CNS = system: U251 CNS
PC-3 prostate = system: PC-3 prostate
SK-MEL-5 melanoma = system: SK-MEL-5 melanoma
UACC-62 melanoma = system: UACC-62 melanoma
LOX IMVI melanoma = system: LOX IMVI melanoma
SK-MEL-28 melanoma = system: SK-MEL-28 melanoma

Measured: growth

CCOC(=O)C(c1ccccc1)N1C(=O)c2ccccc2C1=O (stereo not given)
inactive: DU-145 prostate 107% | K-562 leukemia 114% | MALME-3M melanoma 94.9% | MDA-MB-231 breast 103% | RXF 393 renal 105% | SF-268 CNS 99.7% | SF-295 CNS 100% | SF-539 CNS 97.9% | UACC-257 melanoma 91.9% | M14 melanoma 96.7% | HCT-15 colon 97.3% | HT29 colon 102% | SNB-75 CNS 91.1% | SNB-19 CNS 100% | U251 CNS 93.8% | PC-3 prostate 98.4% | SK-MEL-5 melanoma 100% | UACC-62 melanoma 95% | LOX IMVI melanoma 91.4% | SK-MEL-28 melanoma 99.2%

CCCCCCNC(=O)Nc1ncnc2c1ncn2-c1ccccc1
inactive: DU-145 prostate 108% | K-562 leukemia 106% | MALME-3M melanoma 115% | MDA-MB-231 breast 92.8% | RXF 393 renal 106% | SF-268 CNS 103% | SF-295 CNS 90.1% | SF-539 CNS 94% | UACC-257 melanoma 105% | M14 melanoma 104% | HCT-15 colon 95.2% | HT29 colon 99.4% | SNB-75 CNS 72.7% | SNB-19 CNS 94.2% | U251 CNS 94.8% | PC-3 prostate 89.4% | SK-MEL-5 melanoma 98.3% | UACC-62 melanoma 97.6% | LOX IMVI melanoma 102% | SK-MEL-28 melanoma 104%

CC(C)OC(=O)Nc1cc(F)c(F)cc1F
inactive: DU-145 prostate 110% | K-562 leukemia 111% | MALME-3M melanoma 89.9% | MDA-MB-231 breast 103% | RXF 393 renal 104% | SF-268 CNS 101% | SF-295 CNS 102% | SF-539 CNS 96.2% | UACC-257 melanoma 94.8% | M14 melanoma 93.7% | HCT-15 colon 98.1% | HT29 colon 99.3% | SNB-75 CNS 96.3% | SNB-19 CNS 102% | U251 CNS 99.3% | PC-3 prostate 99.8% | SK-MEL-5 melanoma 102% | UACC-62 melanoma 96.6% | LOX IMVI melanoma 109% | SK-MEL-28 melanoma 96%
